This is an account of results in PubChem BioAssay (NCATS).

Several values for one entry are separate records, joined by “and”; a condition that tells them apart may be missing. Equal entries are not always repeated. Inconclusive results are not listed. Activity calls are given as the source filed them. Unless noted, the call rests on the fitted dose curve; in most records, active means well fitted curve in the direction sought with a large enough effect; inconclusive means small, poorly fitted or top-dose-only effect, or another doubt; inactive means no such curve, though single readings can be large; an effect the other way counts as inactive or inconclusive.

Assay [1] is described as follows: Cell Viability - LYMP2-014 (AID 983).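 Further: cells exposed to compound for 24 h at 37 °C; plate controls were DMSO only for no effect and 92 µM tetraoctylammonium bromide for full effect; nearly all actives have a fitted effect of over 50% in size.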 The gist of the method: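 Quantitative HTS in lymphoblastoid cells: 24 hr compound exposure, then CellTiter-Glo ATP luminescence. Positive control was tetraoctylammonium bromide, 6.4pM to 92 uM.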
The nature of assay [2]: Cell Viability - LYMP2-018 (AID 985).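 Further: plate controls were DMSO only for no effect and tetraoctylammonium bromide at 92 µM for full effect; nearly all actives have a fitted effect of over 50% in size.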 In a few lines:
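In this qHTS viability assay, cells are treated for 24 hr and cellular ATP is quantified by luciferase-based luminescence, with tetraoctylammonium bromide as positive control.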

Assay [3] can be described thus: Cell Viability - LYMP2-024 (AID 988).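 Further: plate controls were DMSO only for no effect and 92 µM tetraoctylammonium bromide for full effect; nearly all actives have a fitted effect of over 60% in size.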 The gist of the method:
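Cells at 2500 per well received compound for 24 hr after a 5 hr settling period. Viability was scored by CellTiter-Glo luminescence, with AC50 from Hill fits.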

Assay [4] addresses Estrogen receptor (Homo sapiens) (UniProt P03372). The assay is described as follows: qHTS assay for small molecule antagonists of estrogen receptor alpha signaling (AID 588513; active means well fitted curve in the direction sought with a large enough effect in the signal ratio, with a control signal flat, not every such curve was filed as active; the % refers to the signal ratio; further: on the % scale 0 is the no-effect control and ±100 the full control effect). The gist of the method:
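Beta-lactamase reporter, antagonist mode, HEK 293 GripTite cells; 0.5nM E2 stimulus, 18 h, 37 C; CCF4 dye 2 h RT; fluorescence. IC50 and efficacy from Hill fits, normalized to E2 and DMSO.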

Assay [5] has the same target. The assay is described as follows: qHTS assay for small molecule agonists of estrogen receptor alpha signaling (AID 588514; calls by dose curve;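 further: 0% = vehicle only and 100% = reference agonist; nearly all actives have a fitted effect of over 70% in size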). The gist of the method:
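Fluorescence from CCF4 cleavage reports ER-alpha-driven beta-lactamase expression in HEK 293 cells treated 18 hrs at 37 C. Data normalized to 17-beta-estradiol (20 nM) and DMSO, fitted to Hill equation.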
(In general: In qHTS, concentration-response curves come from the screen itself.)

In assay [6] the target is Glucocorticoid receptor (Homo sapiens) (UniProt P04150). The assay is described as follows: qHTS assay for small molecule agonists of glucocorticoid receptor signaling (AID 588532; active means well fitted curve in the direction sought with a large enough effect in the signal ratio, with a control signal flat; the % refers to the signal ratio;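 further: 100% = dexamethasone at 0.1 µM and 0% = DMSO only wells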). Conditions: HeLa MMTV-bla, beta-lactamase ratio, agonist, 18 h; stronger effect = higher value; percent of dexamethasone control, DMSO zero. In a few lines:
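MMTV-bla HeLa beta-lactamase reporter cells in 1% charcoal/dextran FBS medium, compounds up to 92 uM for 18 h at 37 C, CCF4 readout; normalized to 0.1 uM dexamethasone (100%), EC50 and efficacy from Hill fits.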

The target is the same in assay [7]. Description: qHTS assay for small molecule antagonists of glucocorticoid receptor signaling (AID 588533; active means well fitted inhibition curve with a large enough effect in the signal ratio, with a control signal flat, not every such curve was filed as active; the % refers to the signal ratio;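 further: cells stimulated with 2 nM dexamethasone as agonist; on the % scale 0 is the no-effect control and ±100 the full control effect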). In a few lines: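 Antagonist-mode qHTS: compound titrations added to GRE-bla HeLa cells, then dexamethasone 2 nM final; 18 h, 37 C. CCF4 FRET fluorescence normalized to dexamethasone and DMSO; IC50 from Hill fit.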
Assay [8] concerns the target Peroxisome proliferator-activated receptor delta (Homo sapiens) (UniProt Q03181). The assay is described as follows: qHTS assay for small molecule agonists of peroxisome proliferator-activated receptor delta signaling (AID 588534; calls by dose curve;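 further: 0% = DMSO basal wells and 100% = positive control agonist at 10 µM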). The gist of the method:
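EC50 and efficacy values derive from Hill fits of a concentration series in a beta-lactamase reporter cell assay. Exposure is 18 hrs at 37 C, with CCF4 fluorescence as the readout.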

A short description of assay [9]: qHTS assay for small molecule antagonists of peroxisome proliferator-activated receptor delta signaling (AID 588535; active means well fitted inhibition curve with a large enough effect in the signal ratio, with a control signal flat, not every such curve was filed as active; the % refers to the signal ratio;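 on max response: cells co-treated with a PPAR-delta agonist as stimulator during compound exposure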). As to conditions: HEK293T PPARd-UAS-bla, beta-lactamase FRET ratio, 18 h; 460 nm channel. In a few lines:
(§1)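 Beta-lactamase reporter read-out (405 nm excitation, 460/530 nm emission) after CCF4 loading for 2 hrs at RT. HEK293T PPAR-delta-UAS-bla cells, 2% charcoal/dextran FBS, compounds for 18 hrs at 37 C. Hill fit gave IC50 and efficacy.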

The target of assay [10] is Peroxisome proliferator-activated receptor delta (Homo sapiens) (UniProt Q03181). The assay is described as above. The gist of the method: as §1
Chain of Peroxisome proliferator-activated receptor delta (Homo sapiens) (Q03181 whole entry, looked up): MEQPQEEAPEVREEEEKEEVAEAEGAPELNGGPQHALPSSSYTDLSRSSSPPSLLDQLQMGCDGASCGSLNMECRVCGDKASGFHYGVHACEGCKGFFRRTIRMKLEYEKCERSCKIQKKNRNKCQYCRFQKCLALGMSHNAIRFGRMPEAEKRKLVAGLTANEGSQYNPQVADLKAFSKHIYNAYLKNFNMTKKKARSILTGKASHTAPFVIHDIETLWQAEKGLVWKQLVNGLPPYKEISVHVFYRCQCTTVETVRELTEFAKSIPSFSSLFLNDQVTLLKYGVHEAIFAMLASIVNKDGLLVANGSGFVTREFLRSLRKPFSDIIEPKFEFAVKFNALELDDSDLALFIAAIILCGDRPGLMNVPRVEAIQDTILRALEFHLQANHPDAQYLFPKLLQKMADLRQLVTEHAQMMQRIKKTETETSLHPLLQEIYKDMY
The target in assay [11] is Peroxisome proliferator-activated receptor gamma (Homo sapiens) (UniProt P37231). The assay is described as follows: qHTS assay for small molecule agonists of peroxisome proliferator-activated receptor gamma signaling (AID 588536; active means well fitted curve in the direction sought with a large enough effect in the signal ratio, with a control signal flat, not every such curve was filed as active; the % refers to the signal ratio;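 further: 0% = DMSO basal wells and 100% = rosiglitazone at 2 µM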). The gist of the method: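 Cells were plated and held 6–6.5 h at 37 C, then compounds were added as a titration series. After a further 16 h, CCF4 dye was loaded for 2 h at room temperature and emission at 460/530 nm recorded.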
Chain of Peroxisome proliferator-activated receptor gamma (Homo sapiens) (P37231 whole entry, looked up): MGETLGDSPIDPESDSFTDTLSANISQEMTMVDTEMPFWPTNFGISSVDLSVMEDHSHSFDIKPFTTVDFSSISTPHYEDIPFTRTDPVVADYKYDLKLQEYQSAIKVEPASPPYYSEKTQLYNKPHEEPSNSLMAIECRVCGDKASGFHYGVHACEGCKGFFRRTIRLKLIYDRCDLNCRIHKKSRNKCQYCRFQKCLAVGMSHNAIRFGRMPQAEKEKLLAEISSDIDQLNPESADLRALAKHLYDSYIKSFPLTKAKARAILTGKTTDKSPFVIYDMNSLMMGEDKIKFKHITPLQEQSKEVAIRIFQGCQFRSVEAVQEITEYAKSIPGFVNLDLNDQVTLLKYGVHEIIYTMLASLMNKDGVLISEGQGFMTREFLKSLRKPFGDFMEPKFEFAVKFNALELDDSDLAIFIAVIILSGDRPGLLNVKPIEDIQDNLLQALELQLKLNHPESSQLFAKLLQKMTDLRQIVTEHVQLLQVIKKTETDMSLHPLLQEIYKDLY

The target in assay [12] is Voltage-gated inwardly rectifying potassium channel KCNH2 (Homo sapiens) (UniProt Q12809). Description: qHTS Assay for Small Molecule Inhibitors of the Human hERG Channel Activity (AID 588834).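 Further: lower thallium flux fluorescence means stronger hERG block; nearly all actives have a fitted effect of over 50% in size.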 Further: potency means the concentration at half of the fitted maximal effect. In a few lines: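 Thallium-flux (FluxOR) read-out on FDSS: fluorescence read 10 s before and 2 min after stimulation buffer. hERG-BacMam-transduced U2OS cells, compound exposure about 10 min. AC50 by standard Hill equation.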
Chain of Voltage-gated inwardly rectifying potassium channel KCNH2 (Homo sapiens) (Q12809 whole entry, looked up): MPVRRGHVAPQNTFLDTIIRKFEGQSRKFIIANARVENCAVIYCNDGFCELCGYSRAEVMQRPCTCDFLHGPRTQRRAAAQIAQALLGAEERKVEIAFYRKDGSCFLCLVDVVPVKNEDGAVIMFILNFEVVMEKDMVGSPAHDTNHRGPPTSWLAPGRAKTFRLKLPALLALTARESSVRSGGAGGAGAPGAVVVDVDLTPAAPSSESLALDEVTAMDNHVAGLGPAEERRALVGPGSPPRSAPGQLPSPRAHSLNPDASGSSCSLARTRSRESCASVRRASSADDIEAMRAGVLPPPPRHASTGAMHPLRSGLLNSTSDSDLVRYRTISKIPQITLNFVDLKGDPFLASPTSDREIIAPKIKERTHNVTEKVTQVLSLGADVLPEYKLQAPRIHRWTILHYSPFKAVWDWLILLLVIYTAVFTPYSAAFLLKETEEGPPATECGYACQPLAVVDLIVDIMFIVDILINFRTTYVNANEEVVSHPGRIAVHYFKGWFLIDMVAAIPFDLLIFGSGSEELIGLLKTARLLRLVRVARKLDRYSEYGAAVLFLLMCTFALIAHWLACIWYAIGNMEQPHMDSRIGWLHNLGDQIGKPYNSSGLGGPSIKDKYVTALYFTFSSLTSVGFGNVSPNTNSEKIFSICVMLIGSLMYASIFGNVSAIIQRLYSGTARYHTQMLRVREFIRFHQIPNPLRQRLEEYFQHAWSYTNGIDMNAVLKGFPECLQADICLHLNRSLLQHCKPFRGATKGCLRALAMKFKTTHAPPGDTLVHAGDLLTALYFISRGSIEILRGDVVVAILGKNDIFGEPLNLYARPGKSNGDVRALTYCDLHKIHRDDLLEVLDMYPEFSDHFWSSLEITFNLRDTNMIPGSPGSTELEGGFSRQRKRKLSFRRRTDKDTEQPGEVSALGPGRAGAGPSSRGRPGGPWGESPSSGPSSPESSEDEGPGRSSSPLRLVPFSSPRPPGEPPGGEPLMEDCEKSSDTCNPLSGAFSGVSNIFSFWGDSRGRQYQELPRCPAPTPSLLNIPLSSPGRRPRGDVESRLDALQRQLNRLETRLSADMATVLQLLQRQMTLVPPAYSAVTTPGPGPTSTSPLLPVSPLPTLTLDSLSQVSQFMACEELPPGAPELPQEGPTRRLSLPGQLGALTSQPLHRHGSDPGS

A short description of assay [13]: qHTS assay for small molecule agonists of the antioxidant response element (ARE) signaling pathway (AID 651741; active means well fitted activation curve with a large enough effect in the signal ratio; the % refers to the signal ratio; further: potency means the concentration at half of the fitted maximal effect; on activation: % of control where 0% means no effect). In a few lines: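 HepG2 ARE-bla reporter cells, 2,000/well; 5 h settle at 37 C/5% CO2; compound pin transfer (23 nL, DMSO); 16 h at 37 C; LiveBLAzer B/G FRET substrate, 2 h RT; fluorescence intensity read.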
Assay [14] is described as follows: qHTS assay for small molecule activators of the nuclear factor-kappa B (NF-kB) signaling pathway (AID 651749; active means well fitted activation curve with a large enough effect in the signal ratio; the % refers to the signal ratio; further: % of control where 0% means no effect). As to conditions: NF-kB-bla ME-180 cells, beta-lactamase FRET ratio, 16 h; stronger effect = higher value. The gist of the method:
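NF-kB-bla ME-180 cells, 2,000/well; 23 nL compound or DMSO pinned; 16 hr, 37C/5% CO2; beta-lactamase FRET read-out.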

Assay [15] in a line: qHTS assay for small molecule disruptors of the mitochondrial membrane potential - 5 hr assay (AID 651755; calls by dose curve; further: on the % scale 0 is the no-effect control and ±100 the full control effect; nearly all actives have a fitted effect of over 40% in size). The gist of the method: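 Read-out: ratiometric Mito-MPS fluorescence, green monomer (ex 490/em 535) vs red mitochondrial aggregate (ex 540/em 590). HepG2 cells treated 5 hr at 37C before 30 min dye loading.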
Assay [16] is described as follows: qHTS assay for environmental chemicals that activate the Aryl hydrocarbon Receptor (AhR) signaling pathway (AID 651777). Further: % of control where 0% means no effect; nearly all actives have a fitted effect of over 15% in size. As to conditions: 1A2-DRE human hepatoma cells, luciferase, 24 h; activation: stronger effect = higher value. The gist of the method:
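Concentration–response screening used 1,200 1A2-DRE cells per well, 24 hr compound exposure (37 C, 5% CO2), and One-Glo luminescence as the AhR-driven CYP1A2 reporter signal.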

A short description of assay [17]: Cell Viability - H-4-II-E (AID 543).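 Further: cells exposed to compound for 40 hours; on the % scale 0 is the no-effect control and ±100 the full control effect; nearly all actives have a fitted effect of over 35% in size.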 The gist of the method:
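AC50 from Hill-modelled qHTS concentration-response curves. H-4-II-E rat hepatoma cells in complete medium, 40 hr exposure at 37 °C, viability by CellTiter-Glo ATP luminescence.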

The nature of assay [18]: MultiTox-Fluor Cytotoxicity Assay - LYMP1-001 - Live Cells (AID 947).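 Further: 0% = DMSO only and full inhibition = tetraoctylammonium bromide control.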
A short description of assay [19]: Cell Viability - NIH 3T3 (AID 541).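 Further: cells exposed to compound for 40 hours; plate controls were DMSO alone for no effect and tamoxifen positive control for full effect; nearly all actives have a fitted effect of over 25% in size.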 Conditions: NIH 3T3 cell viability, qHTS; activity change, negative = cytotoxicity: at 92.2 µM (top of the series). In a few lines:
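In this cytotoxicity screen, acute toxicity is scored as an ATP drop measured by CellTiter-Glo in NIH 3T3 fibroblasts following a 40 hr, 37 °C incubation with compound.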

The target in assay [20] is Peroxisome proliferator-activated receptor gamma (Homo sapiens) (UniProt P37231). The assay is described as follows: qHTS assay for small molecule antagonists of peroxisome proliferator-activated receptor gamma signaling (AID 588537; active means well fitted inhibition curve with a large enough effect in the signal ratio, with a control signal flat, not every such curve was filed as active; the % refers to the signal ratio;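 further: reporter cells co-stimulated with 50 nM rosiglitazone agonist during compound treatment; % of control where 0% means no effect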). In a few lines:
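Read-out: CCF4 fluorescence (ex 405, em 460/530 nm) after 2 h at RT. Cells were HEK293 carrying a UAS-bla reporter and treated 16 h at 37 C with compound plus rosiglitazone (50 nM final). Normalized to rosiglitazone and DMSO.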

Chain of Glucocorticoid receptor (Homo sapiens) (P04150 whole entry, looked up): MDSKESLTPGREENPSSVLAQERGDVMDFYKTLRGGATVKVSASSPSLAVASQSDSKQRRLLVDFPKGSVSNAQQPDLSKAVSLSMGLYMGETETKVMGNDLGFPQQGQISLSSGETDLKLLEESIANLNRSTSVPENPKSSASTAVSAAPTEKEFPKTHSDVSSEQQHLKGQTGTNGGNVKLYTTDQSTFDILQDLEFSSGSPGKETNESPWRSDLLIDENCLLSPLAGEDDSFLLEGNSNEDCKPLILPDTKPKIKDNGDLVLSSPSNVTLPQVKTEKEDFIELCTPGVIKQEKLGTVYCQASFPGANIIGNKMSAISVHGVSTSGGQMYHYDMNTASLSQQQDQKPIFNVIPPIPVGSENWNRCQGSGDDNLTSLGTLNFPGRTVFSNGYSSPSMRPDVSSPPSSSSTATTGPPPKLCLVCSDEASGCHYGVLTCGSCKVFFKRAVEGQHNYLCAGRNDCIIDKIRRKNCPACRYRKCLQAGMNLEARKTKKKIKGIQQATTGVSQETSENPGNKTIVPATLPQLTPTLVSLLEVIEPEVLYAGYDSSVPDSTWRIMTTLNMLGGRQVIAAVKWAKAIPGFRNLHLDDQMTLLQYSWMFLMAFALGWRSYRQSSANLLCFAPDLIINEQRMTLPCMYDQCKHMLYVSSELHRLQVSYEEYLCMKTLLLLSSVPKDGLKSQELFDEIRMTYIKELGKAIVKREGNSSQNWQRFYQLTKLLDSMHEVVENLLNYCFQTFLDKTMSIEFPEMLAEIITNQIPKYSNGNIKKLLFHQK
Chain of Estrogen receptor (Homo sapiens) (P03372 whole entry, looked up): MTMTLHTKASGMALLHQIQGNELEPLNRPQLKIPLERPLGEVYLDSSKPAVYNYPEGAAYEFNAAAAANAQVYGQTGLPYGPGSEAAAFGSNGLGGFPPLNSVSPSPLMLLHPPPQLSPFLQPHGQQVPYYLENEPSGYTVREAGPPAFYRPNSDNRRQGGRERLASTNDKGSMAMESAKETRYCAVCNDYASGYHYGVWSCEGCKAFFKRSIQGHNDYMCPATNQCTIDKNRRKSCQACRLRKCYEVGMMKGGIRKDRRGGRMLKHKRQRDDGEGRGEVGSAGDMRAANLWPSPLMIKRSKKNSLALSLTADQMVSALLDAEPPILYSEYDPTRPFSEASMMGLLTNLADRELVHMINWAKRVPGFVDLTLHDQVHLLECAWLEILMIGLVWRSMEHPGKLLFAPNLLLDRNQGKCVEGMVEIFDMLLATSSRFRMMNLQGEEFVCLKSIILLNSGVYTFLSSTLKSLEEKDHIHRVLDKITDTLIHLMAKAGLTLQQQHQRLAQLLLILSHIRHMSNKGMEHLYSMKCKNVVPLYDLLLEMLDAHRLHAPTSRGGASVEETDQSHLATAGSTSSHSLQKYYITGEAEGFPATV

Take `C=C(C)CCl`: the Potency entry in assay [1], in [2], in assay [3], in assay [4], in assay [5] and in assay [12] was “inactive” each time. The Potency result in [13] and in [15] was “inactive” in each case. Moreover, the results for the activation in assay [6], in assay [14] and in [16] were 15.7% (inactive), -0.185% (inactive) and -0.792% (inactive), respectively. Also, the compound was classed as inactive in assay [7], in assay [8], in [10] and in [11]. For the same compound, the max response in assay [9] amounted to 2.33%.

On to `Nc1ccccc1-c1ccccc1`, for which the Potency entry in assay [17], in [3], in assay [4] and in assay [12] was “inactive” in each case. Moreover, the result in assay [18], in assay [7], in assay [8] and in assay [11] was inactive. Further, the activation is -2.58% (inactive) in assay [6], -2.55% (inactive) in assay [14] and -0.114% (inactive) in [16]. Besides, in assay [13], the Potency was 42.2 µM (active).

In the case of `ClCCCCl`, the Potency result in assay [19], in [1], in assay [2], in [3], in assay [13] and in [15] was “inactive” in each case. Besides, the compound was called inactive in assay [18], in assay [8], in assay [10] and in assay [11]. The activation in assay [6] was -8% (inactive); in assay [14], 0.207% (inactive). Further, the max response in assay [9] came to 23.7%.

`C=C(Cl)CSC(=S)N(CC)CC`: in [19], the activity change, negative = cytotoxicity is -85.8% (active). The Potency entry in [17], in assay [20] and in [15] was “inactive” each time. Moreover, the result in assay [18], in assay [8], in assay [10] and in assay [11] was inactive. Further, in [9], the max response was -17.2%. Also, the Potency in [12] was 39.8 µM (active). Moreover, the results for the activation in [14] and in assay [16] were -0.634% (inactive) and 0.101% (inactive), respectively.

With `S=c1[nH]c2ccccc2[nH]1`, the Potency result in assay [19], in assay [2], in assay [20], in [12] and in assay [15] was “inactive” throughout. Besides, the activation in assay [6] is -3.9% (inactive); in assay [16], 1.98% (inactive). The compound was classed as inactive in assay [7] and in [11].

Take `CCCCCOC(=O)c1ccccc1C(=O)OCCCCC`: the Potency result in assay [19], in assay [1], in [2], in assay [3], in [4] and in [5] was “inactive” in each case. The Potency result in [20], in [13] and in assay [15] was “inactive” throughout. Moreover, the result in assay [18] and in [7] was inactive. Besides, the activation in assay [6] is 5.29% (inactive) and -3.67% (inactive); in assay [14], 1.01% (inactive) and -1.21% (inactive); in assay [16], 0.174% (inactive) and 4.48% (inactive).

`N#C/C(N)=C(/N)C#N`: the Potency result in [19], in assay [1], in [2], in assay [3], in assay [4] and in [5] was “inactive” in each case. Moreover, the Potency entry in assay [20], in [12] and in [15] was “inactive” in each case. The call in assay [18], in [7], in assay [8] and in assay [11] was inactive. Also, the results for the activation in [6], in assay [14] and in assay [16] were -0.556% (inactive), -1.05% (inactive) and 0.971% (inactive), respectively.

For the compound `O=[N+]([O-])c1ccc2c3c(cccc13)CC2`, the Potency result in assay [17], in assay [1], in [2], in [3], in assay [4] and in [5] was “inactive” in each case. Further, the Potency result in assay [20] and in assay [12] was “inactive” each time. Also, the activation in assay [6] is -4.28% (inactive) and -4.51% (inactive); in [14] it was -1.76% (inactive) and -1.52% (inactive). Also, the call in [7], in assay [8] and in assay [10] was inactive. The max response in [9] was 24.6%.
